These results are taken from the supplement of paper PMC10127200.

Structures can show the parent of a compound that is named as a salt.

What all share (experiment): Euclidean distance of Cell Painting phenotypic profile (signed KS, 77 features) to DMSO centroid (dimensionless distance); 5 or 10 uM (library dependent); higher = stronger phenotypic change vs DMSO (phenoactivity)
Common to all, as to conditions: 48 h

One assay relates to 786-O. Summed up:
(§1)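 Stained cells were imaged confocally at 20X with 9 fields per well, after 48 h of exposure to library compounds at 10 or 5 uM (set by library; 0.1% DMSO final). The cells were five cancer lines and a healthy fibroblast line. From the images, Harmony extracted 77 features, each expressed as a signed Kolmogorov-Smirnov statistic relative to same-plate vehicle wells. Phenoactivity is measured as Euclidean distance to the median vehicle profile, using plate-position-corrected, correlation-weighted profiles averaged across replicates at the top dose.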

The subject of the next assay is A549. The method, boiled down:
as §1

The subject of another assay is DU145. The method, boiled down: as §1
The subject of a further assay is FB. The method, boiled down:
as §1

The next assay relates to HEPG2. Summed up:
as §1

The test system of the next assay is OVCAR4. The method, boiled down:
as §1

As to `NC[C@H]1O[C@H](O[C@H]2[C@H](O[C@@H]3O[C@H](CO)[C@@H](O)[C@H]3O)[C@@H](O)[C@H](N)C[C@@H]2N)[C@H](N)[C@@H](O)[C@@H]1O` [Ribostamycin Sulfate], the Euclidean distance was found to be 1.45 in the assay on 786-O; 1.17 with A549; 1.23 in the assay with DU145; 0.806 in the assay with FB; 0.615 in the assay on HEPG2; 1.22 in the assay on OVCAR4.
Consider `NC[C@H](O)c1ccc(O)c(O)c1` [Noradrenaline bitartrate monohydrate], for which the Euclidean distance with 786-O turned out to be 1.19; in the assay with A549, 0.515; in the assay on DU145, 0.963; in the assay with FB it was 1.17; in the assay with HEPG2, 0.697; in the assay with OVCAR4, 0.846.
For `O=C(O)/C=C/c1ccc(Cn2ccnc2)cc1` [Ozagrel sodium], the Euclidean distance is 1.06 in the assay on 786-O; 1.08 with A549; 1.01 in the assay with DU145; 1.07 in the assay on FB; 1.03 with HEPG2; 0.564 in the assay with OVCAR4.
`CN(C)CCC=C1c2ccccc2C(C)(C)c2ccccc21` [Melitracen hydrochloride]: the Euclidean distance was found to be 1.33 with 786-O; 1.82 in the assay on A549; 2.27 in the assay with DU145; 2.65 with FB; 1.5 with HEPG2; 1.37 in the assay on OVCAR4.
Turning to `c1cn2cc(-c3ccc4cn[nH]c4c3)nc(Nc3ccc(N4CCOCC4)cc3)c2n1` [Entospletinib (GS-9973)], the Euclidean distance stood at 2.51 with 786-O; 2.15 with A549; 2.1 with DU145; 0.923 in the assay on FB; 0.994 in the assay on HEPG2; 1.42 in the assay with OVCAR4.
On to `O=C(Nc1ccc(OC(F)(F)F)cc1)c1sccc1NCc1ccnc2ccccc12`, for which the Euclidean distance came out at 1.19 with 786-O; 2.11 in the assay on A549; 1.25 in the assay with DU145; 1.38 with FB; 0.977 with HEPG2; 1.41 in the assay on OVCAR4.
Consider `O=C1c2cccc(O)c2C(=O)c2c(O)cccc21` [Danthron], for which the Euclidean distance worked out at 1.02 in the assay on 786-O; 0.914 in the assay with A549; 1.19 in the assay on DU145; 0.924 in the assay with FB; 0.868 in the assay on HEPG2; 1.12 in the assay on OVCAR4.
As to `CC(C)(C)NCC(O)COc1cccc2c1CC(O)C(O)C2` (centres undefined) [Nadolol], the Euclidean distance in the assay on 786-O was determined as 0.954; in the assay on A549, 1.38; in the assay on DU145, 1.88; with FB it was 0.792; in the assay with HEPG2, 0.849; with OVCAR4 it was 1.11.
Regarding `O=C(NCc1ccc(Oc2ccccc2)cc1)c1nc(-c2cc(Br)c(O)c(Br)c2)no1`, the Euclidean distance came to 0.904 in the assay with 786-O; 1.1 in the assay on A549; 0.858 in the assay on DU145; 0.788 with FB; 1.55 in the assay with HEPG2; 1.21 with OVCAR4.
With `OCC(O)CN1CCN(c2ccccc2)CC1` (centres undefined) [Dropropizine], the Euclidean distance in the assay on 786-O amounted to 1.11; with A549, 1.8; with DU145, 1.39; in the assay with FB, 1.1; in the assay on HEPG2, 0.735; in the assay on OVCAR4, 1.98.
`COc1ccccc1OCCNCC(O)COc1cccc2[nH]c3ccccc3c12` (centres undefined) [Carvedilol]: the Euclidean distance turned out to be 1.59 in the assay on 786-O; 1.04 in the assay on A549; 1.42 in the assay with DU145; 1.64 in the assay on FB; 2.22 in the assay with HEPG2; 1.86 with OVCAR4.
For `Cc1cc(Nc2ncc(Cl)c(Nc3ccccc3S(=O)(=O)C(C)C)n2)c(OC(C)C)cc1C1CCNCC1` [Ceritinib (LDK378)], the Euclidean distance was 6.15 in the assay on 786-O; 4.94 in the assay with A549; 7.35 in the assay on DU145; 6.34 in the assay with FB; 4.96 in the assay on HEPG2; 5.69 in the assay with OVCAR4.
Take `OCCn1cc(-c2cnc3nnn(Cc4ccc5ncccc5c4)c3n2)cn1`: the Euclidean distance in the assay on 786-O stood at 0.916; with A549, 0.988; in the assay with DU145 it was 0.98; with FB, 0.792; with HEPG2, 1.2; in the assay with OVCAR4, 1.08.
Regarding `CCC(NC(C)C)C(O)c1ccc(O)c2[nH]c(=O)ccc12` (centres undefined) [Procaterol HCl], the Euclidean distance in the assay on 786-O was determined as 1.23; with A549, 1.55; with DU145, 0.791; in the assay on FB, 0.891; in the assay with HEPG2, 2.17; with OVCAR4, 1.67.
For `COc1cc(NC(=O)c2ccc(-c3ccc(Cl)cc3)o2)cc(OC)c1`, the Euclidean distance was 0.91 in the assay with 786-O; 1.46 in the assay on A549; 1.23 in the assay on DU145; 0.788 in the assay with FB; 1.04 in the assay on HEPG2; 1.48 in the assay with OVCAR4.
Turning to `C1CNCCN1` [Piperazine], the Euclidean distance in the assay with 786-O is 1.04; in the assay on A549, 1.08; with DU145, 0.846; in the assay with FB it was 1.09; in the assay on HEPG2 it was 0.402; in the assay with OVCAR4 it was 1.67.
For the compound `O=C(Nc1ccc(S(=O)(=O)Nc2ccccc2Cl)c(Cl)c1)c1ccccn1`, the Euclidean distance was 0.876 with 786-O; 0.81 with A549; 0.6 in the assay with DU145; 0.594 in the assay with FB; 0.744 with HEPG2; 0.782 with OVCAR4.
Regarding `O=C(O)CCC(=O)c1ccc(-c2ccccc2)cc1` [Fenbufen], the Euclidean distance in the assay on 786-O amounted to 0.582; in the assay with A549 it was 1.6; in the assay on DU145 it was 0.988; with FB, 0.916; in the assay on HEPG2 it was 0.887; in the assay on OVCAR4, 1.11.
For the compound `CN(C)c1ccc(O)c2c1C[C@H]1C[C@H]3[C@H](N(C)C)C(O)=C(C(N)=O)C(=O)[C@@]3(O)C(O)=C1C2=O` [Minocycline HCl], the Euclidean distance is 1.46 with 786-O; 1.38 in the assay with A549; 1.2 in the assay on DU145; 1.33 with FB; 0.637 in the assay with HEPG2; 1.14 with OVCAR4.
Turning to `CN1C2CCCC1CC(NC(=O)c1nn(C)c3ccccc13)C2` (centres undefined) [Granisetron], the Euclidean distance was found to be 1.06 with 786-O; 0.852 with A549; 0.646 in the assay on DU145; 1.23 with FB; 1 with HEPG2; 2.06 in the assay on OVCAR4.
As for `N[C@@]1(C(=O)O)CS(=O)(=O)[C@H]2[C@H](C(=O)O)[C@H]21`, the Euclidean distance in the assay on 786-O stood at 0.494; with A549, 1.32; with DU145, 0.671; in the assay with FB, 0.749; in the assay with HEPG2 it was 0.743; in the assay with OVCAR4, 0.75.
With `CCOC(=O)c1c(CSc2ccccc2)n(C)c2cc(Br)c(O)c(CN(C)C)c12` [Arbidol HCl], the Euclidean distance in the assay on 786-O was 1.37; in the assay on A549, 1.41; in the assay on DU145 it was 2.16; in the assay on FB, 1.38; with HEPG2, 1.34; with OVCAR4 it was 1.63.
For `NC(=O)c1ccc(N(C(N)=O)c2c(F)cccc2F)nc1-c1ccc(F)cc1F`, the Euclidean distance with 786-O was found to be 1.24; with A549, 1.16; in the assay on DU145, 1.41; in the assay on FB, 1.37; with HEPG2 it was 0.723; in the assay on OVCAR4, 1.18.
Regarding `CO/N=C(\C(=O)N[C@@H]1C(=O)N2C(C(=O)[O-])=C(C[n+]3cccc4c3CCC4)CS[C@H]12)c1csc(N)n1` [Cefpirome sulfate], the Euclidean distance with 786-O is 0.835; in the assay with A549, 0.636; in the assay on DU145, 0.405; with FB, 0.989; with HEPG2, 0.508; in the assay with OVCAR4, 0.689.
